DRD3 agonist – activates the human D3 dopamine receptor; P35462; D3R DiscoveRx beta-arrestin cells, luminescence, 90 min; max activation, %; 410,000 compounds, 0.58% hits; in the data active means max activation above about 30%
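Agonist mode: compounds and dopamine controls were applied to plated cells for 90 min at 37 degrees C after an overnight attachment at 1500 cells/well. Luminescent read-out followed 30 - 60 minutes at room temperature with DiscoveRx detection reagent.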
D1 antagonist – antagonists of human D1 dopamine receptor; activity change, negative = inhibition, % at 10 µM; HEK293 TREx D1 cells, calcium flux, dopamine EC80; stronger effect = lower value; P21728; 360,000 compounds, 3.2% hits; in the data active means activity change below about -30%
Target sequence (P21728 whole entry, looked up): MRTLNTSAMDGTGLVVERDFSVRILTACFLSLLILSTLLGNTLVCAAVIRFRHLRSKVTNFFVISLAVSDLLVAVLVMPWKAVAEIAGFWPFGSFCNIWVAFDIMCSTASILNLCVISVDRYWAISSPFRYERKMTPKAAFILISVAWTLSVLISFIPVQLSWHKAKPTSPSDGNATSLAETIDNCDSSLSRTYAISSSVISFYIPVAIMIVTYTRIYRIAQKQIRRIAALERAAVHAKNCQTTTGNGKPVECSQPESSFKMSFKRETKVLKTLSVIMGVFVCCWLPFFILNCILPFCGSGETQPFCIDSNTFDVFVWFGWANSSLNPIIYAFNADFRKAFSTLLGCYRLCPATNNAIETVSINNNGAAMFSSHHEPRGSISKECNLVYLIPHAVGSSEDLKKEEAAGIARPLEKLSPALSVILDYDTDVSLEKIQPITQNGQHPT
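Using tetracycline-induced force-coupled D1 Hek293 cells and a calcium dye, signals were followed for 180 s after compound, then for 180 s after EC80 dopamine, to detect inhibitors.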
D1 PAM – human D1 dopamine receptor positive modulation. P21728. HEK293 TREx D1 cells, calcium flux, dopamine EC20 potentiation. potentiation, % at 10 µM. 360,000 compounds, 0.036% hits; in the data active means potentiation above about 30%
DRD3 antagonist – antagonists of human D3 dopamine receptor. P35462. D3R cells, DiscoveRx beta-arrestin luminescence, antagonist mode; stronger effect = lower value. max response, negative = inhibition, %. 360,000 compounds, 2.5% hits; in the data active means max response below about -50%; inconclusive means no clear call, values can overlap the other calls
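Cells expressing the human receptor were seeded at 1500 cells/well, incubated overnight at 37 degrees C in 5% CO2, then exposed to library compounds with dopamine controls for 90 minutes at 37 degrees C before luminescent detection.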
D1 ag – activates the human D1 dopamine receptor | HEK293 T-REx D1 cells, calcium flux, agonist mode | activation, % at 2 µM | P21728 | AID 504660 | 360,000 compounds, 1% hits; in the data active means activation above about 30%
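Agonism was scored from calcium flux recorded over 180 s (1 read/s) after pintool compound addition, following a 10-cycle baseline. Cells were inducible force-coupled HEK293 TREx D1, plated overnight at 30 C and loaded with no-wash calcium dye.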
Each line names hits and unclear results; the compound was inactive in the other large screens; ! = a repeat was not active. Shown are actives, neighbours in structure and some others; about 6% of the full set was active somewhere.

O=C(O)CN1C(=O)/C(=C\c2cc(Br)ccc2OCc2ccccc2Cl)SC1=S	none
O=C(CSc1nnc(N2CCCC2)n1-c1ccccc1Cl)N1CCN(c2ccccn2)CC1	D1 antagonist -52
Cc1cccc(Cn2nnc(C(=O)Nc3cc(C)ccc3C)c2N)c1	none (no result: DRD3 antagonist)
Cc1ccc(CNC(=O)Cc2ccc(-n3cccc3)cc2)cc1	none
CC(C)CN1C(=O)C(=O)N(CC(=O)NCc2ccc3c(c2)OCO3)C1=O	DRD3 antagonist -52
COc1ccccc1N1CCN(Cc2cn[nH]c2-c2ccc(F)cc2)CC1	DRD3 antagonist -67, D1 ag 60
S=C(NCc1ccccc1)NCC1COc2ccccc2O1 (centres undefined)	none
Cc1cccc(CN2C(=O)c3ccccc3Sc3ccc(C(=O)NC4CCCCC4)cc32)c1	none (no result: DRD3 antagonist)
O=C(c1ccc(=O)oc1)N1CCCc2ccccc21	DRD3 antagonist -63
CC1CCN(CCCC(=O)c2ccc(F)cc2)CC1	none (no result: D1 antagonist, D1 PAM, DRD3 antagonist, D1 ag)
Cc1ccsc1C(=O)N1CCCC1(C)C(=O)NCC(C)C (centres undefined)	none (no result: D1 antagonist, D1 PAM, D1 ag)
O=C(CCC(=O)Nc1ccc(F)cc1)N/N=C/c1cc([N+](=O)[O-])ccc1O	DRD3 antagonist -70
CCN1C(=O)CC(C(=O)Nc2ccc(OC)cc2)SC1=Nc1ccc(C)c(C)c1 (centres undefined)	none (no result: DRD3 antagonist)
CN(C)c1cccc(C(=O)NN2C(=O)NC3(CCCCC3)C2=O)c1	none
Cc1ccc(-c2c[n+](CC(=O)Nc3nc(-c4ccccc4)cs3)c3n2CCC3)cc1	none
CCOC(=O)c1ccc2c(c1)N(CC(=O)Nc1ccc(C)cc1C)C(=O)c1ccccc1S2	none (no result: DRD3 antagonist)
CCOC(=O)c1c(C)[nH]c(C(=O)OC)c1CCC(=O)OC	D1 antagonist -36
CC1=C(C)C(O)N(Cc2ccccc2)C1=O (centres undefined)	none
CCOC(=O)C1CCCN(C(=O)CCS(=O)(=O)c2cc3c(cc2Cl)NC(=O)CO3)C1 (centres undefined)	none (no result: DRD3 antagonist)
COc1cc(O)c(C(CCN2CCN(c3ccccc3)CC2)c2cc(OC)c(OC)c(OC)c2)c(OC)c1 (centres undefined)	D1 antagonist -87, DRD3 antagonist -137
CC1CC1c1ccc(/C=C(\C#N)C(=O)Nc2cc(Cl)ccc2Cl)o1 (centres undefined)	none
CCOc1cc(CNCCc2ccc(S(N)(=O)=O)cc2)ccc1OCc1ccccc1	D1 antagonist -45, DRD3 antagonist inconclusive, D1 ag 35
Nc1ccc(C23CC4CC(CC(O)(C4)C2)C3)cc1	DRD3 antagonist -50.3
CCOc1cc(CNC(=O)c2ccccc2NC(=O)c2nsc3ccccc23)ccc1OC	none (no result: DRD3 antagonist)
COc1nc(N=C(N)N)nc2ccc(C)cc12	none (no result: DRD3 agonist, DRD3 antagonist)
CC(C)(C)SCCNS(=O)(=O)c1ccc(Cl)cc1	none
O=C(NC1CCCC1)C1CCN(S(=O)(=O)c2cccc3cccnc23)CC1	none
Cc1[nH]n(-c2ccccc2)c(=O)c1C(c1ccc(O)c([N+](=O)[O-])c1)c1c(C)[nH]n(-c2ccccc2)c1=O	DRD3 antagonist -91 (no result: D1 antagonist, D1 PAM, D1 ag)
Cc1ccc(CNC(=O)c2cn(C)c(=O)c3c2c2ccccc2n3C)o1	none
COc1cc(Cl)c(CN2CCCC(CO)(Cc3ccccc3)C2)cc1OC (centres undefined)	none
COc1ccc(C(CNC(=O)CNC(=O)c2cccc(C)c2)N2CCCCC2)cc1 (centres undefined)	DRD3 antagonist -52 (no result: D1 antagonist, D1 PAM, D1 ag)
Cc1cc(C(=O)Nc2ccccc2Cl)c2ccccc2n1	none
Cc1ccc(NC(=S)NCc2ccccc2)cc1S(=O)(=O)N1CCCCC1	D1 antagonist -35, D1 ag 33
O=C(C[n+]1cc(-c2ccccc2)n2c1CCCCC2)c1ccc(Cl)cc1	none
OC(CNCC1COc2ccccc2O1)COc1ccc(Cl)cc1 (centres undefined)	DRD3 antagonist -80.3
COc1cc(OC)cc(-c2nnc(SCC(=O)N3CCCc4ccccc43)o2)c1	none
CCOC(=O)C1CCCN(Cc2nc(N)nc(Nc3ccccc3)n2)C1 (centres undefined)	DRD3 antagonist -60
CCCCCCc1cc2cc(C(=O)OCC)c(=O)oc2cc1O	none
COc1ccccc1CN(Cc1ccco1)c1cnc(S(C)(=O)=O)nc1C(=O)Nc1cc(C)ccc1C	none (no result: DRD3 antagonist)
CCOc1ccc2ncc3c(-c4ccccc4)nn(CC(=O)Nc4cccc(F)c4)c3c2c1	none (no result: DRD3 antagonist)
COc1ccc(Br)cc1/C=C/C(=O)Nc1ccc(C)cc1	DRD3 antagonist -75
Cc1nc(C(=O)NCC(=O)c2ccccc2)c(C(F)(F)F)o1	DRD3 antagonist -59
CCCOc1ccc(C(=O)Nc2ccc(S(=O)(=O)N3CCN(C)CC3)cc2)cc1	D1 antagonist -72.5
Cc1ccc(CN=c2c([N+](=O)[O-])nn(-c3cccc(C)c3)n2O)cc1	D1 antagonist -47
CS(=O)(=O)N(CC(=O)N1CCCC1)c1ccc(Cl)cc1Cl	none
CCc1ccc(NC(=O)c2ccc(-c3ccccc3)s2)cc1	none (no result: DRD3 antagonist)
COc1cccc(-c2nnc(NC(=O)c3ccc(Cl)s3)o2)c1	D1 antagonist -36, D1 ag 73
Cn1ccc2c(OCC(=O)Nc3cc(C(F)(F)F)ccc3Cl)cccc2c1=O	none (no result: D1 antagonist, DRD3 antagonist)
CC1(C)CC(=O)c2cc(OCC(=O)NCCCN3CCN(c4ccc(F)cc4)CC3)ccc2O1	DRD3 antagonist -81
COc1ccc(OC2CCN(S(=O)(=O)c3ccc(OC)cc3)CC2)cc1	D1 antagonist -36.2!, D1 ag 35.3
CCN(CC)c1ccc2cc(C(=O)Nc3ccccn3)c(=O)oc2c1	none
CCOc1ccc(/C=C/c2nc(C#N)c(NCCc3ccccc3)o2)cc1	D1 antagonist -37 (no result: DRD3 antagonist)
CC(=O)c1ccc(C(=O)N2CCc3c([nH]c4ccccc34)C2c2cccc(C)n2)s1 (centres undefined)	DRD3 antagonist -56.5
Cc1cc(Br)cn2c(Cc3ccccc3)c(-c3ccc(Cl)cc3)nc12	none (no result: D1 antagonist, D1 PAM, D1 ag)
Cc1ccc2oc(=O)c3cnn(CC(=O)NCCC(C)C)c3c2c1	D1 antagonist -37
Cc1ccccc1-c1noc(-c2ccccc2OCC(=O)Nc2ccccc2[N+](=O)[O-])n1	D1 antagonist -63 (no result: DRD3 antagonist)
O=S(=O)(c1ccccc1)c1nc(-c2ccccc2Cl)oc1NCCCN1CCOCC1	DRD3 antagonist -71 (no result: D1 antagonist, D1 PAM, D1 ag)
O=c1c2ccccc2oc2nc(-c3ccco3)n(-c3ccccc3)c(=O)c12	none
O=C(CCN1CCc2ccccc2C1)c1ccc2c(c1)OCCO2	DRD3 antagonist -88
Cc1cc(-c2nnn(CCCOC(C)(C)C)c2C)ccc1-c1cn(CCCOC(C)(C)C)nn1	none (no result: D1 antagonist, D1 PAM, D1 ag)
Cc1ccc(NS(=O)(=O)c2cc(C(=O)NCc3ccccn3)ccc2Cl)cc1C	D1 antagonist -31
Cc1cccc(C)c1NC(=O)CCS(=O)(=O)c1ccc2c(c1)n(C)c(=O)c(=O)n2C	D1 antagonist -36 (no result: DRD3 antagonist)
CCc1c(C)sc(NC(=O)c2cccs2)c1C(=O)OC(C)C	DRD3 antagonist -54.3
CCCCn1c(=O)cc(N2CCOCC2)[nH]c1=O	D1 antagonist -46
CN1CCN(CC(O)COc2ccccc2)CC1 (centres undefined)	none
O=C1c2ccccc2C(=O)N1Cc1ccccn1	D1 antagonist -37
